“And” between values parts separate entries of the source, which are not always exact repeats. Equal values may be shown once. Records with an inconclusive call do not appear. The source made the active and inactive calls. Unless noted, the rule behind the calls is not given here.
Legend:
[1] = qHTS Assay for Identifying Gametocytocidal Compounds (AID 743244; active = well fitted curve in the direction sought with a large enough effect; an effect the other way counts as inactive or inconclusive; note: potency is the fitted concentration of half-maximal effect;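 for max response: % is set by controls: 0 for no effect and ±100 for the full control effect; actives lower the fluorescent signal which means gametocytes are killed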); settings: P. falciparum 3D7 stage III-V gametocytes, alamarBlue, 72 h; max response: stronger effect = lower value
In short: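 In this qHTS viability screen, late-stage 3D7 gametocytes are incubated with compound for 72 h, then with alamarBlue for 24 h; reduced resorufin fluorescence marks killing.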

[2] = qHTS profiling for inhibitors of Plasmodium falciparum (3D7) proliferation (AID 743322);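 note: infected erythrocytes exposed to compound for 72 h before lysis; 100% = DMSO vehicle wells and 0% = 0.29 µM artemisinin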; settings: P. falciparum 3D7 proliferation; at 28.7 µM (top of the series) unless noted
In short: (§1)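 Parasite DNA was quantified by SYBR Green I fluorescence (ex 485, em 535 nm) after overnight lysis in saponin/Triton buffer at room temperature. Cultures at 0.3% parasitemia and 2.5% hematocrit were first exposed to compound for 72 h at 37 C; signals were normalised to artemisinin (0.29 uM) and vehicle wells.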

[3] = qHTS profiling for inhibitors of Plasmodium falciparum (DD2) proliferation (AID 743323); settings: lower = more inhibition; at 28.7 µM (top of the series) unless noted
In short: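 1536-well qHTS; infected RBCs 0.3% parasitemia/2.5% Hct final; cpd 72 h 37 C 5% CO2; lysis buffer + SYBR Green I, o/n RT dark; FI 485/535; norm. to 0.29 uM artemisinin and DMSO, plate-stack corrected.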

[4] = qHTS profiling for inhibitors of Plasmodium falciparum (HB3) proliferation (AID 743324; active = well fitted curve in the direction sought with a large enough effect; an effect the other way counts as inactive or inconclusive;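 note: 100% = DMSO vehicle wells and 0% = artemisinin-treated control wells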); settings: Plasmodium falciparum HB3 blood-stage proliferation; at 28.7 µM (top of the series) unless noted
In short: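 SYBR Green fluorescence (485 ex/535 em) of lysed cultures, incubated overnight at room temperature in the dark, quantifies parasite DNA. Infected erythrocytes at 0.3% parasitemia and 2.5% hematocrit were exposed 72 h; values normalized to DMSO and 0.29 uM artemisinin controls.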

[5] = qHTS profiling of the MIPE4 collection as inhibitors of Plasmodium falciparum (3D7) proliferation (AID 743344);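 note: scaled between DMSO vehicle wells and 0.29 µM artemisinin as full inhibition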; settings: P. falciparum 3D7 in erythrocytes, SYBR Green DNA fluorescence, 72 h; at 28.5 µM (top of the series) unless noted
In short: as §1

[6] = qHTS profiling of the MIPE4 collection as inhibitors of Plasmodium falciparum (DD2) proliferation (AID 743345); settings: P. falciparum Dd2 in erythrocytes, SYBR Green DNA, 72 h; at 28.5 µM (top of the series) unless noted
In short: as §1

[7] = qHTS profiling of the MIPE4 collection as inhibitors of Plasmodium falciparum (DD2) proliferation (Rep 2) (AID 743346); settings: P. falciparum Dd2 in erythrocytes, SYBR Green DNA, 72 h; at 28.5 µM (top of the series) unless noted
In short: as §1

[8] = qHTS profiling of the MIPE4 collection as inhibitors of Plasmodium falciparum (HB3) proliferation (AID 743347);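 note: plate controls were DMSO vehicle wells for no effect and artemisinin wells for full effect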; settings: P. falciparum HB3 in erythrocytes, SYBR Green DNA, 72 h; at 28.5 µM (top of the series) unless noted
In short: as §1

| SMILES | Potency [1] | remaining parasite growth % (stronger effect = lower value) [2] | activity, percent of control [3] | remaining proliferation (% of control), lower = more inhibition [4] | parasite growth, % of DMSO control [5] | parasite growth remaining, % of DMSO control (lower = more inhibition) [6] | parasite growth, % of control (lower = inhibition) [7] | growth, % of control [8] | max response [1] |
| --- | --- | --- | --- | --- | --- | --- | --- | --- | --- |
| OCCn1cc(-c2cnc3nnn(Cc4ccc5ncccc5c4)c3n2)cn1 | 29.6 µM (active) | 81.8% | 86.8% | 64.7% | 56.6% | 94.4% | 56.8% | 47.5% | – |
| O=C1[C@H](Cc2ccc(O)cc2)N2C(=O)CCN(C(=O)NCc3ccccc3)[C@H]2CN1Cc1cccc2ccccc12 | – | 32.3% | 43.6% | -0.183% | 5.06% | 56% | 40.6% | 12.1% | -13% (inactive) |
| CNC(=O)c1ccc(C)c(-n2c(C)cc(OCc3ccc(F)cc3F)c(Br)c2=O)c1 | – | 91.9% | 80.8% | 52.2% | 42% | 84.9% | 50.9% | 93.8% | 32.9% (inactive) |
| CCCS(=O)(=O)Nc1ccc(F)c(C(=O)c2c[nH]c3ncc(Cl)cc23)c1F | – | 90.9% | 83.1% | 55.7% | 51.6% | 77.2% | 80.8% | 71.8% | 35.4% (inactive) |
| Nc1nc2[nH]cc(CCc3ccc(C(=O)N[C@@H](CCC(=O)O)C(=O)O)cc3)c2c(=O)[nH]1 | – | 14.6% | 10.6% | 4.66% | 55.6% | 48.3% | 26.3% | 139% | 97.2% (inactive) and -5.73% (inactive) |
| COc1cc2nccc(Oc3ccc(NC(=O)NC4CC4)c(Cl)c3)c2cc1C(N)=O | – | 63.1% | 67.5% | 30.9% | 17.7% | 70.8% | 30.6% | 19.2% | -10.8% (inactive) |
| S=C(NCc1ccc2c(c1)OCO2)N1CCN(c2ncnc3c2oc2ccccc23)CC1 | – | 75.4% | 87.1% | 28.7% | 20.8% [at 57.5 µM] | 66.7% [at 57.5 µM] | 63.5% [at 57.5 µM] | 30.4% [at 57.5 µM] | -9.54% (inactive) |
| Cn1cc(-c2ccc3nnc(C(F)(F)c4ccc5ncccc5c4)n3n2)cn1 | – | 40.4% | 62.2% | 17.3% | 24.5% | 70.3% | 41.1% | 35.2% | -4.32% (inactive) |
| Cc1cc(-c2ccc(CC(=O)Nc3ccc(-c4cccnc4)cc3)cc2)ccn1 | – | 75% | 88.9% | 6.55% | 32.3% | 95.7% | 110% | 63.6% | 17.3% (inactive) |
| O=C(C1CC1)N1CC[C@@H](Cn2c(-c3ccc(-c4ccc5occc5c4)cc3)nc3cnccc32)C1 | – | 74.3% | 74.7% | 55.2% | 35% | 78.6% | 46.6% | 21.9% | -18.8% (inactive) |
| Cc1cc(SCc2sc(-c3ccc(C(F)(F)F)cc3)nc2C)ccc1OCC(=O)O | – | 106% and 98.8% | 99.9% and 82.6% | 77.3% and 39.3% | 64.2% | 96.2% | 50.7% | 96.6% | 25.7% (inactive) |
| NC(=O)C1CCCc2c1[nH]c1ccc(Cl)cc21 (configuration not stated) | – | 100% | 94.6% | 95% | 92% | 112% | 145% | 106% | 9.85% (inactive) |
| O=C(Nc1cccnc1)N1CCC(Cc2cccc(Oc3ccc(C(F)(F)F)cn3)c2)CC1 | – | 8.79% | 24.9% | 4.06% | 14.7% | 52.2% | 21% | 5.3% | -7.98% (inactive) |
| Cc1ccc(-n2nc(C(C)(C)C)cc2NC(=O)Nc2ccc(OCCN3CCOCC3)c3ccccc23)cc1 | 12.6 µM (active) | 24.3% | 14.4% | 5.8% | 29.4% | 84.5% | 31.6% | 72.4% | – |
| CCOc1cc(C(=O)Nc2ccc(Cl)c(-c3nc4ccccc4[nH]3)c2)cc(OCC)c1OCC | – | 1.56% | 15.9% | 0.587% | 5.5% | 58.5% | 17% | 7.25% | -21.5% (inactive) |
| C[C@@H]1C[C@H]2[C@@H]3CCC4=CC(=O)C=C[C@]4(C)C3(F)[C@@H](O)C[C@]2(C)[C@@]1(O)C(=O)CO (some centres not stated) | – | 109% | 95.7% | 85.9% | 71.2% | 96% | 146% | 95.5% | 2.96% (inactive) |
| COc1cc(F)c(F)c(Nc2ccc(I)cc2F)c1NS(=O)(=O)C1(C[C@H](O)CO)CC1 | – | 83.5% | 78.6% | 39.5% | 45.3% | 71.1% | 26.7% | 17.2% | 19.8% (inactive) |
| CCCn1c(=O)c2[nH]c(C34CC5CC3C[C@@H](C5)C4)nc2n(CCC)c1=O | – | 89.8% | 85.1% | 59.4% | 16.5% | 77.4% | 17.3% | 5.74% | 25.8% (inactive) |
| Cn1c(=O)c(F)c(Nc2ccc(I)cc2F)c2c(=O)n(C[C@@H](O)CO)cnc21 | – | 83.3% | 71.7% | 68.4% | 12.8% | 86.9% | 24.5% | 7.31% | -1.37% (inactive) |
